Data as given in PubChem BioAssay (NCI).
This is part of a sample that, as a whole, favours compounds with a hit. Of some 79,000 tested, about 15% had one in any assay. Unmarked numbers belong to inactive results. Activity calls are given as the source filed them. Rule as the data show it: active = growth inhibition above about 70%; inactive = the rest.

Experiments:
[1] = NCI Yeast Anticancer Drug Screen. Data for the rad50 strain (AID 155);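 also: 0% = growth of vehicle-only cultures of the same strain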; conditions: S. cerevisiae rad50 strain growth inhibition, stronger effect = higher value
Summary of the method: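 Yeast carrying a defined DNA repair defect were exposed to test compounds, and growth was compared with vehicle-treated controls to give percent inhibition.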

[2] = NCI Yeast Anticancer Drug Screen. Data for the mec2-1 strain (AID 157); conditions: S. cerevisiae mec2-1 strain, stronger effect = higher value
Summary of the method: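 Each compound was tested on mec2-1 yeast, a strain altered in DNA damage repair or cell cycle control. Growth inhibition is reported relative to vehicle.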

[3] = NCI Yeast Anticancer Drug Screen. Data for the sgs1 mgt1 strain (AID 161);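 also: 0% = growth of cultures given vehicle only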; conditions: S. cerevisiae sgs1 mgt1 strain, stronger effect = higher value
Summary of the method: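 Genetically altered yeast, compound exposure, growth inhibition relative to vehicle.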

[4] = NCI Yeast Anticancer Drug Screen. Data for the cln2 rad14 strain (AID 165);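 also: 0% = growth equal to vehicle treated cultures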; conditions: S. cerevisiae cln2 rad14 strain, stronger effect = higher value
Summary of the method: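 Test compounds were added to cln2 rad14 yeast cultures; inhibition of growth was then determined by comparison with vehicle treatment.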

[5] = NCI Yeast Anticancer Drug Screen. Data for the bub3 strain (AID 167); conditions: S. cerevisiae bub3 mutant strain, stronger effect = higher value
Summary of the method: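 Compounds were applied to a genetically altered yeast strain carrying a cell-cycle control defect. Growth inhibition was scored against vehicle-treated controls.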

[6] = NCI Yeast Anticancer Drug Screen. Data for the mlh1 rad18 strain (AID 175); conditions: S. cerevisiae mlh1 rad18 strain growth inhibition, stronger effect = higher value
Summary of the method: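 Inhibition values reflect reduced growth of mutant yeast versus vehicle-treated controls following compound exposure; the mutations affect DNA damage repair.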

[7] = at 5.0 µM (retest, dose inferred, filed as 0.5)
[8] = at 50.0 µM (retest, dose inferred, filed as 5.0)

Row | Structure (SMILES) | growth inhibition [1, 7] [%] | growth inhibition [1, 8] | growth inhibition ([1]; at 50.0 µM) | growth inhibition [2, 7] [%] | growth inhibition [2, 8] | growth inhibition ([2]; at 50.0 µM) | growth inhibition [3, 7] [%] | growth inhibition [3, 8] | growth inhibition ([3]; at 50.0 µM) | growth inhibition [4, 7] [%] | growth inhibition [4, 8] | growth inhibition ([4]; at 50.0 µM) | growth inhibition [5, 7] [%] | growth inhibition [5, 8] | growth inhibition ([5]; at 50.0 µM) | growth inhibition [6, 7] [%] | growth inhibition [6, 8] | growth inhibition ([6]; at 50.0 µM)
1 | COc1ccccc1C1(c2ccccc2OC)OC(=O)c2ccccc21 | 3 | 14% | 77.8% (active) | -1 | 12% | 60.6% | 3 | -18% | 80.3% (active) | 1 | 22% | 69% | -2 | 17% | 77.3% (active) | -6 | 33% | 76% (active)
2 | O=C(CCCCCCCCCCc1ccccc1)c1ccc(Cl)cc1 | 7 | 76% (active) | 83.7% (active) | 5 | 79% (active) | 42.6% | 17 | 89% (active) | 93.7% (active) | 15 | 61% | 70.8% (active) | 13 | 72% (active) | 94.8% (active) | 16 | 80% (active) | 70.6% (active)
3 | CC(C)(N)COB(c1ccccc1)c1ccccc1 | 10 | 99% (active) | 99.7% (active) | -5 | 99% (active) | 99.8% (active) | -1 | 99% (active) | 99.8% (active) | 0 | 99% (active) | 99.5% (active) | -4 | 98% (active) | 99.8% (active) | -7 | 99% (active) | 99.5% (active)
4 | OCCc1ccccc1C(c1ccccc1)c1ccccc1 | 5 | 98% (active) | 99.3% (active) | -4 | 99% (active) | 99.4% (active) | 1 | -16% | 99.2% (active) | 8 | 99% (active) | 98.8% (active) | 0 | 99% (active) | 99.2% (active) | 4 | 99% (active) | 98.9% (active)
5 | CS/C(=N\N=C(/C)c1ccccn1)N1CCN(c2ccccn2)CC1 | 1 | 22% | 98.1% (active) | -1 | 14% | 82.2% (active) | -1 | 96% (active) | 98.6% (active) | -5 | 84% (active) | 64.2% | -7 | 94% (active) | 91.2% (active) | -8 | 98% (active) | 87.5% (active)
6 | COc1ccc2c(c1)CCCN2CCCCCCCCCCN1CCCCC1 | 13 | 38% | 71.3% (active) | 7 | 34% | 56.9% | 36 | 73% (active) | 80.8% (active) | 28 | 28% | 71.2% (active) | 35 | 60% | 59.8% | 25 | 25% | 61.4%
7 | CN(C)CCCC(=O)OCC[N+](C)(C)C | -2 | 4% | -39.2% | -4 | 6% | -8.5% | -4 | -2% | -11.2% | -14 | -3% | 64.3% | -1 | 5% | 14.2% | -4 | 5% | -12.5%
8 | O=[N+]([O-])c1ccccc1CC(c1c[nH]c2ccccc12)c1c[nH]c2ccccc12 | 0 | 73% (active) | 86% (active) | -1 | 74% (active) | 80.7% (active) | -2 | 70% (active) | 82.9% (active) | 1 | 80% (active) | 78.9% (active) | -1 | 80% (active) | 55.8% | 1 | 81% (active) | 87.3% (active)
9 | COC(=O)/C=C(\Cl)C(=O)OC | 8 | 84% (active) | 99.3% (active) | 16 | 99% (active) | 99.7% (active) | 5 | 98% (active) | 99.5% (active) | 19 | 99% (active) | 97.5% (active) | 19 | 97% (active) | 99.5% (active) | 7 | 98% (active) | 99.2% (active)
10 | COC1OC(CBr)C(OC(c2ccccc2)(c2ccccc2)c2ccccc2)C(OC(c2ccccc2)(c2ccccc2)c2ccccc2)C1OC(c1ccccc1)(c1ccccc1)c1ccccc1 (stereo not given) | -11 | 11% | 98.8% (active) | -12 | -27% | 98.7% (active) | -11 | -9% | 98.5% (active) | -8 | 33% | 96.5% (active) | -2 | 25% | 97.7% (active) | -5 | 32% | 98% (active)
